Measured values from PubChem BioAssay AID1159580 (chemical genetic matrix, 2015).
Screen size: about 5,500 compounds; about 2,000 (36%) were called active. Inconclusive results (about 18%) are left out. Cut-off read from the data, not from the text of the source: active = normalized growth mostly below about 0.91 (no sharp cut-off); inconclusive = no clear call, values can overlap the other calls; inactive = mostly above about 0.92. The list shows a part of the results.

Experiment: chemical genetic growth profiling, strain panel (AID 1159580);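 note: tested at 20 µM; growth read once vehicle control cultures reached saturation at 30 °C; 1 = growth at the plate median or of vehicle wells; lower values mean less growth of the strain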
Conditions: growth OD

Measured: normalized growth

Oc1cccc(O)c1
inactive: S. cerevisiae deletion strains, locus YJR066W, strain TOR1, hits give low values 0.971 | S. cerevisiae deletion strains, locus YJR075W, strain HOC1, hits give low values 1.01 | S. cerevisiae deletion strains, locus YKL009W, strain mrt4, hits give low values 0.98 | S. cerevisiae deletion strains, locus YKL068W, hits give low values 0.997 | S. cerevisiae deletion strains, locus YKL085W, strain MDH1 (second series), hits give low values 0.994 | S. cerevisiae deletion strains, locus YKL085W, strain MDH1, hits give low values 0.994 | S. cerevisiae deletion strains, locus YKL160W, strain elf1, hits give low values 1.02 | S. cerevisiae deletion strains, locus YKL190W, strain CNB1, hits give low values 1.01 | S. cerevisiae deletion strains, locus YKR001C, strain vps1, hits give low values 0.98 | S. cerevisiae deletion strains, locus YKR026C, strain gcn3, hits give low values 0.967 | S. cerevisiae deletion strains, locus YKR091W, strain srl3, hits give low values 0.979 | S. cerevisiae deletion strains, locus YLL001W, strain dnm1, hits give low values 0.993 | S. cerevisiae deletion strains, locus YLL026W, hits give low values 1.01 | S. cerevisiae deletion strains, locus YLL041C, strain sdh2, hits give low values 0.979 | S. cerevisiae deletion strains, locus YLR027C, strain aat2, hits give low values 0.992 | S. cerevisiae deletion strains, locus YLR039C, strain RIC1, hits give low values 1.01 | S. cerevisiae deletion strains, locus YLR058C, strain SHM2, hits give low values 1.01 | S. cerevisiae deletion strains, locus YLR102C, strain apc9, hits give low values 0.993 | S. cerevisiae deletion strains, locus YLR113W, strain HOG1, hits give low values 1.01 | S. cerevisiae deletion strains, locus YLR221C, strain rsa3, hits give low values 0.962 | S. cerevisiae deletion strains, locus YLR258W, strain gsy2, hits give low values 0.956 | S. cerevisiae deletion strains, locus YLR262C, strain YPT6 (second series), hits give low values 1 | S. cerevisiae deletion strains, locus YLR262C, strain YPT6, hits give low values 1.02 | S. cerevisiae deletion strains, locus YLR268W, strain sec22, hits give low values 0.974 | S. cerevisiae deletion strains, locus YLR320W, strain mms22, hits give low values 0.944 | S. cerevisiae deletion strains, locus YLR330W, strain CHS5, hits give low values 1.01 | S. cerevisiae deletion strains, locus YLR342W, strain FKS1 (second series), hits give low values 0.995 | S. cerevisiae deletion strains, locus YLR342W, strain FKS1, hits give low values 1 | S. cerevisiae deletion strains, locus YLR357W, strain rsc2, hits give low values 0.977 | S. cerevisiae deletion strains, locus YLR370C, strain arc18, hits give low values 0.992 | S. cerevisiae deletion strains, locus YLR371W, strain rom2, hits give low values 0.992 | S. cerevisiae deletion strains, locus YLR384C, strain iki3, hits give low values 0.997 | S. cerevisiae deletion strains, locus YLR418C, strain cdc73, hits give low values 0.961 | S. cerevisiae deletion strains, locus YML016C, strain PPZ1, hits give low values 1 | S. cerevisiae deletion strains, locus YML032C, strain rad52, hits give low values 0.983 | S. cerevisiae deletion strains, locus YML120C, strain ndi1, hits give low values 0.986 | S. cerevisiae deletion strains, locus YML124C, strain tub3, hits give low values 0.991 | S. cerevisiae deletion strains, locus YMR058W, strain fet3, hits give low values 0.972 | S. cerevisiae deletion strains, locus YMR078C, strain ctf18, hits give low values 0.989 | S. cerevisiae deletion strains, locus YMR125W, strain sto1, hits give low values 0.932 | S. cerevisiae deletion strains, locus YMR129W, hits give low values 0.974 | S. cerevisiae deletion strains, locus YMR205C, strain PFK2, hits give low values 0.991 | S. cerevisiae deletion strains, locus YMR223W, strain ubp8, hits give low values 0.991 | S. cerevisiae deletion strains, locus YMR231W, strain pep5, hits give low values 0.985 | S. cerevisiae deletion strains, locus YMR263W, strain SAP30, hits give low values 1.01 | S. cerevisiae deletion strains, locus YMR307W, strain GAS1, hits give low values 0.989 | S. cerevisiae deletion strains, locus YNL067W, strain RPL9B, hits give low values 1.02 | S. cerevisiae deletion strains, locus YNL071W, strain lat1, hits give low values 0.969 | S. cerevisiae deletion strains, locus YNL183C, strain NPR1, hits give low values 0.951 | S. cerevisiae deletion strains, locus YNL209W, strain ssb2, hits give low values 0.973 | S. cerevisiae deletion strains, locus YNL233W, strain BNI4, hits give low values 1.01 | S. cerevisiae deletion strains, locus YNL248C, strain rpa49, hits give low values 0.957 | S. cerevisiae deletion strains, locus YNL250W, strain rad50, hits give low values 0.985 | S. cerevisiae deletion strains, locus YNL271C, strain bni1, hits give low values 0.991 | S. cerevisiae deletion strains, locus YNL298W, strain CLA4, hits give low values 0.978 | S. cerevisiae deletion strains, locus YNL307C, strain MCK1, hits give low values 0.988 | S. cerevisiae deletion strains, locus YNL322C, strain KRE1 (second series), hits give low values 0.967 | S. cerevisiae deletion strains, locus YNR049C, strain mso1, hits give low values 0.971 | S. cerevisiae deletion strains, locus YNR052C, strain pop2, hits give low values 0.99 | S. cerevisiae deletion strains, locus YOL006C, strain TOP1, hits give low values 1.03 | S. cerevisiae deletion strains, locus YOL012C, strain htz1 0.68 | S. cerevisiae deletion strains, locus YOL147C, strain pex11, hits give low values 0.995 | S. cerevisiae deletion strains, locus YOR001W, strain rrp6, hits give low values 1.01 | S. cerevisiae deletion strains, locus YOR061W, strain CKA2, hits give low values 1.01 | S. cerevisiae deletion strains, locus YOR069W, strain VPS5, hits give low values 1 | S. cerevisiae deletion strains, locus YOR070C, strain gyp1, hits give low values 0.979 | S. cerevisiae deletion strains, locus YOR080W, strain dia2, hits give low values 0.987 | S. cerevisiae deletion strains, locus YOR083W, strain WHI5, hits give low values 0.986 | S. cerevisiae deletion strains, locus YOR106W, strain vam3, hits give low values 0.983 | S. cerevisiae deletion strains, locus YOR136W, strain idh2, hits give low values 0.988 | S. cerevisiae deletion strains, locus YOR144C, strain elg1, hits give low values 0.98 | S. cerevisiae deletion strains, locus YOR184W, strain ser1, hits give low values 0.977 | S. cerevisiae deletion strains, locus YOR231W, strain MKK1, hits give low values 1.02 | S. cerevisiae deletion strains, locus YOR265W, strain rbl2, hits give low values 0.987 | S. cerevisiae deletion strains, locus YOR270C, strain vph1, hits give low values 0.969 | S. cerevisiae deletion strains, locus YOR290C, strain snf2, hits give low values 0.922 | S. cerevisiae deletion strains, locus YOR316C, strain cot1, hits give low values 0.995 | S. cerevisiae deletion strains, locus YPL051W, strain arl3, hits give low values 1 | S. cerevisiae deletion strains, locus YPL055C, strain LGE1, hits give low values 1.03 | S. cerevisiae deletion strains, locus YPL078C, strain atp4, hits give low values 1 | S. cerevisiae deletion strains, locus YPL106C, strain sse1, hits give low values 0.926 | S. cerevisiae deletion strains, locus YPL240C, strain hsp82, hits give low values 0.995 | S. cerevisiae deletion strains, locus YPL241C, strain CIN2, hits give low values 1.01 | S. cerevisiae deletion strains, locus YPL256C, strain CLN2, hits give low values 1.06 | S. cerevisiae deletion strains, locus YPR119W, strain clb2, hits give low values 0.959 | S. cerevisiae deletion strains, locus YPR141C, strain kar3, hits give low values 0.988 | S. cerevisiae deletion strains, locus YPR163C, strain tif3, hits give low values 0.993 | S. cerevisiae deletion strains, locus YPR167C, strain met16, hits give low values 0.995 | S. cerevisiae deletion strains, strain wtn01, hits give low values 0.979 | S. cerevisiae strains, strain wild type, hits give low values 1
